# Assay results from PubChem BioAssay AID602318 (Sanford-Burnham Center for Chemical Genomics, 2012).
# The campaign covered roughly 1,900 compounds. About 550 (29%) were called active. These entries were drawn from the full list. Values without a mark were called inactive. No stated cut-off is given here; in the data, active means inhibition above about 40%; inactive means the rest.
# Target: 26S proteasome non-ATPase regulatory subunit 14 (Homo sapiens) (UniProt O00487)
# Assay: Rpn11 (PSMD14) deubiquitinase inhibitors, confirmation, biochemical, fluorescence polarization, single concentration (AID 602318)
# Conditions: purified human 26S proteasome, Ub4-pepOG fluorescence polarization; at 20 µM; active compounds read high; proteasome pretreated with epoxomicin
# Sequence of 26S proteasome non-ATPase regulatory subunit 14 (Homo sapiens) (O00487 whole entry, looked up): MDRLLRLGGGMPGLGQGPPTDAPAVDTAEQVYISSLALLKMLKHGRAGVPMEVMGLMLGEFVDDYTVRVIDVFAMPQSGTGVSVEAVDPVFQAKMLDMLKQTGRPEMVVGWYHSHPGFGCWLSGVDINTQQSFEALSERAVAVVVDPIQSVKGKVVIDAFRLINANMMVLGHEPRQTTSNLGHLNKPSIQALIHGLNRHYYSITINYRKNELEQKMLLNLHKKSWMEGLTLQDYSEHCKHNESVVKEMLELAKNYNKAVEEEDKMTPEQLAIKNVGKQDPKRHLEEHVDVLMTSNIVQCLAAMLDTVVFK
row,Compound,inhibition
1,CCC/C=C(\CCC)C(NC(=O)Cc1ccccc1)c1ccc(C(=O)OC)cc1 (stereo unspecified),-5.68%
2,O=C(CCS(=O)(=O)c1cccc2nonc12)NCCc1ccccc1Cl,-2.85%
3,CC(C)(C)NC(=O)CSC(=Nc1ccccc1F)NC#N,16.3%
4,COc1ccc(CC(=O)Nc2ccc(-c3nnc(-c4ccc(C)cc4)o3)cc2)cc1,-7.43%
5,Cc1nc2ccccc2nc(=O)c1NNc1ccc([N+](=O)[O-])cc1,24%
6,C/C(=N/Nc1nc(-c2ccccc2)c(CC(=O)O)s1)c1ccccc1,34%
7,CCOc1cc(/C=C2\SC(N3CCCCC3)=NC2=O)ccc1O,18.3%
8,CC(=O)/C(=N\Nc1ccc(Cl)cc1Cl)Sc1cccc2cccnc12,62.9% (active)
9,CCc1ccc(-c2cc(C(=O)NCc3ccco3)c3ccccc3n2)s1,40.9% (active)
10,CSC1=N/C(=C\C=C\c2cccs2)C(=O)S1,29.7%
11,Cc1cc(/C=C2/SC(=O)N(CC(=O)N3CCCC3)C2=O)ccc1N1CCOCC1,33.9%
12,Cc1nc2ccc(C(=O)N3CCSCC3)cc2s1,-7.54%
13,COc1cccc(NC(=O)C(C)Oc2ccccc2)c1 (stereo unspecified),-12.2%
14,Cc1c(NC(=O)CSc2cccc3cccnc23)c(=O)n(-c2ccccc2)n1C,21.1%
15,CCCCCCCCCCOC(=O)Cn1c(COc2cccc(OC)c2)[n+](C)c2ccccc21,7.65%
16,O=C(COc1cccc(F)c1)Oc1ccc(C(=O)c2ccccc2)cc1,-1.38%
17,CCOc1cc(/C=C2\SC(N3CCCC(C)C3)=NC2=O)ccc1O (stereo unspecified),11.7%
18,O=C(O)c1ccc(NN=CC2=C(N3CCOCC3)/C(=C/c3ccccc3)CC2)cc1,48.1% (active)
19,Cc1cc(/C=N/Nc2ccc([N+](=O)[O-])cn2)c(C)n1-c1cccc(C(=O)O)c1,19.1%
20,C=CC[n+]1c(-c2ccc(C)cc2)csc1NNC(=O)Nc1ccccc1,9.49%
21,CCCS(=O)(=O)N1CCCC(C(=O)NCc2ccco2)C1 (stereo unspecified),-10.1%
22,N#Cc1ccc(C(=O)Nc2cccc3cccnc23)c(F)c1,-21.1%
23,NC(N)=N/N=C/c1ccc(OCc2ccc(Cl)cc2Cl)cc1,37%
24,Cc1ccc(Nc2nc(Cl)c(C=O)s2)cc1,55% (active)
25,COc1cccc(-c2nn(-c3ccccc3)cc2/C=C(\C#N)C(=O)NCCCn2ccnc2)c1,53.8% (active)
26,Cc1cccc(OCc2nnc(SCc3nc4cc(C(F)(F)F)ccc4c(=O)[nH]3)o2)c1,57.8% (active)
